Reference: PubChem BioAssay (NCATS)
Inconclusive results are not listed. Activity calls are given as the source filed them. The call rests on the fitted dose curve; in most records, active means well fitted curve in the direction sought with a large enough effect; inconclusive means small, poorly fitted or top-dose-only effect, or another doubt; inactive means no such curve, though single readings can be large; an effect the other way counts as inactive or inconclusive.

Assays:
[1] = Cellular Toxicity (caspase-3) Mesangial (AID 660); conditions: mesangial cells, normalized: DMSO 0%, 100 µM tamoxifen 100%; at 91.7 µM (top of the series)
Outline: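 Human renal glomerular mesangial cells (1000/well) were treated with compounds for 16 h at 37 °C in complete medium, then caspase 3/7 activity was read by Caspase-Glo luminescence. Data were normalized to DMSO and 100 uM tamoxifen; AC50 from Hill fits.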

[2] = Cellular Toxicity (caspase-3) SK-N-SH (AID 661);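 further: 0% = DMSO basal and 100% = 10 µM staurosporine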
Outline: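 SK-N-SH human neuroblastoma cells (1500/well) were treated with compounds for 16 hr at 37 °C in complete medium; caspase 3/7 activity was read by Caspase-Glo luminescence. AC50 came from Hill fits of data normalized to DMSO and 10 uM staurosporine.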

[3] = Cellular Toxicity (caspase-3) H-4-II-E (AID 663); conditions: H-4-II-E rat hepatoma, scaled: DMSO 0%, 100 µM tamoxifen 100%; at 92.2 µM (top of the series);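 further: cells exposed to compound for 16 hr before readout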
Outline: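 Rat hepatoma H-4-II-E cells (1500/well) plated 5 hr, then exposed to compound titrations for 16 hr at 37 °C. Caspase-Glo 3/7 luminescence read after 20 min at RT; data normalized to DMSO and 100 uM tamoxifen, AC50 from Hill fits.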

[4] = Cellular Toxicity (caspase-3) Hek293 (AID 664); conditions: HEK293 caspase-3 activation, DMSO = 0%, 100 µM tamoxifen = 100%; at 92.2 µM (top of the series);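 further: cells exposed to compound for 16 h at 37 °C before readout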
Outline: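 HEK293 cells were exposed to compounds in complete medium for 16 hr at 37 °C, then caspase-3/7 activity was read by Caspase-Glo 3/7 luminescence after 20 min at room temperature. Data normalized to DMSO and 100 uM tamoxifen; AC50 from Hill fits.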

[5] = Cellular Toxicity (caspase-3) N2a (AID 665);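 further: compound exposure lasted 16 h at 37 °C before readout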
Outline: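 Mouse N2a neuroblastoma cells (1500/well) were treated with compounds for 16 h at 37 °C, then caspase-3/7 activity was read by Caspase-Glo luminescence after 1 h at room temperature. Data were normalized to DMSO and 10 uM staurosporine; AC50 from Hill fits.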

[6] = Cellular Toxicity (caspase-3) NIH 3T3 (AID 666);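 further: caspase signal read after 16 h compound exposure; 0% = DMSO basal and 100% = 100 µM tamoxifen stimulation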
Outline: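 Mouse NIH 3T3 fibroblasts (1000 cells/well) were treated with compound for 16 hr at 37°C in complete medium; caspase-3/7 activity was read by Caspase-Glo luminescence. Normalized to DMSO and 100 uM tamoxifen; AC50 from Hill fits.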

[7] = Cellular Toxicity (caspase-3) Renal Proximal Tubule (AID 667); conditions: Potency: caspase-3 activation;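 further: cells exposed to compound for 16 hours at 37 °C before detection; 0% = DMSO basal and 100% = 10 µM staurosporine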
Outline: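 Caspase 3/7 activation measured by luminescent aminoluciferin release in primary rat proximal tubule cells after 16 hr compound exposure at 37 °C. AC50 from Hill-fitted concentration-response, scaled between DMSO and 10 uM staurosporine.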

[8] = target: Cytochrome P450 3A4 (Homo sapiens) (UniProt P08684); assay: qHTS Assay for Inhibitors and Substrates of Cytochrome P450 3A4 (AID 884); further: on the % scale 0 is the no-effect control and ±100 the full control effect; nearly all actives have a fitted effect of over 50% in size
Outline: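 20 nM human CYP3A4 with 25 uM Luciferin-PPXE (at KM) in 200 mM KPO4, preincubated 10 min with compound; NADPH regeneration started a 60 min RT reaction. Luciferin detected by luminescence, normalized to 57 uM ketoconazole as full inhibition.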

[9] = Cell Viability - LYMP2-001 (AID 921);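 further: 0% = DMSO only and full inhibition = tetraoctylammonium bromide control wells; nearly all actives have a fitted effect of over 70% in size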
Outline: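 Cellular ATP loss read by luciferase luminescence after 24 h compound exposure at 37 C in complete medium. LYMP2-001 lymphoblastoid cells, 2500/well; qHTS concentration-response data fitted with Hill equation for AC50.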

[10] = MultiTox-Fluor Cytotoxicity Assay - LYMP1-001 - Dead Cells (AID 946)
Outline: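 Cytotoxicity as increased dead-cell protease fluorescence (bis-AAF-R110, 485/520 nm), read 60 min after MultiTox-Fluor reagent. Human lymphoblastoid line exposed 16 h; Hill-fitted AC50, with DMSO as 0% and 15 uM tetraoctylammonium bromide as 100%.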

[11] = MultiTox-Fluor Cytotoxicity Assay - LYMP1-001 - Live Cells (AID 947);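 further: 0% = DMSO only and full inhibition = tetraoctylammonium bromide control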
[12] = Cell Viability - LYMP1-002 - Assay at 16 hr (AID 948);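 further: 0% = DMSO alone and full effect = 92 µM tetraoctylammonium bromide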
Outline: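 ATP luminescence (CellTiter-Glo) was measured after 16 hr compound exposure at 37 C of 2500 lymphoblastoid LYMP1-002 cells per well. Concentration-response curves were fitted with the Hill equation to give AC50.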

[13] = MultiTox-Fluor Cytotoxicity Assay - LYMP1-002 - Live Cells (AID 955); further: on the % scale 0 is the no-effect control and ±100 the full control effect
Outline: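 Human lymphoblastoid LYMP1-002 cells, 2500/well in complete medium, rested 5 hr at 37 C, then exposed to compounds for 16 hr at 37 C. Live-cell protease cleavage of GF-AFC read by fluorescence (Ex/Em 405/510) after 60 min at room temperature; AC50 from Hill fits.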

[14] = MultiTox-Fluor Cytotoxicity Assay - LYMP1-002 - Dead Cells (AID 960); further: nearly all actives have a fitted effect of over 60% in size
Outline: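 Human lymphoblastoid cells (LYMP1-002), 2500/well in complete medium, were exposed to compounds for 16 hr at 37 C. Dead-cell protease activity was read as bis-AAF-R110 fluorescence (Ex/Em 485/520), normalized to DMSO and 15 uM tetraoctylammonium bromide; AC50 from Hill fits.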

[15] = MultiTox-Fluor Cytotoxicity Assay - LYMP1-003 - Dead Cells (AID 961); further: nearly all actives have a fitted effect of over 70% in size
Outline: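 Dead-cell protease release, detected as bis-AAF-R110 fluorescence at 485/520 nm, was measured in LYMP1-003 cells after 16 h compound treatment at 37 C. AC50 values came from Hill-modeled qHTS curves normalized to DMSO (0%) and 15 uM tetraoctylammonium bromide (100%).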

[16] = MultiTox-Fluor Cytotoxicity Assay - LYMP1-003 - Live Cells (AID 962);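 further: 0% = DMSO only and full loss = 92 µM tetraoctylammonium bromide; cytotoxic hits lower the live-cell protease signal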
Outline: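 LYMP1-003 human lymphoblastoid cells (2500/well) in complete medium were preincubated 5 hr at 37 C, then exposed to compounds for 16 hr at 37 C. Live-cell protease cleavage of GF-AFC read by fluorescence (Ex/Em 405/510); AC50 from Hill fits.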

[17] = Cell Viability - LYMP1-003 - Assay at 24 hr (AID 963);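 further: plate controls were DMSO only for no effect and tetraoctylammonium bromide positive control for full effect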
Outline: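 Human lymphoblastoid LYMP1-003 cells (2500/well) were rested 5 hr at 37 C, then exposed to compounds in complete medium for 24 hr at 37 C. Cellular ATP was quantified by CellTiter-Glo luminescence, and AC50 values came from Hill fits of concentration-response data.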

[18] = Cell Viability - LYMP1-003 - Assay at 40 hr (AID 964); further: on the % scale 0 is the no-effect control and ±100 the full control effect; nearly all actives have a fitted effect of over 60% in size
Outline: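 Human lymphoblastoid LYMP1-003 cells, 2500/well in complete medium, rested 5 hr at 37 C, then exposed to compounds for 40 hr at 37 C. Viability read as intracellular ATP by CellTiter-Glo luminescence; AC50 from Hill fits of concentration-response data.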

[19] = Cell Viability - LYMP2-003 (AID 965);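 further: cells exposed to compounds for 24 h before reading; 0% = DMSO only and full effect = 92 µM tetraoctylammonium bromide; nearly all actives have a fitted effect of over 50% in size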
Outline: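 CellTiter-Glo luminescence quantified ATP loss after 24 h compound treatment of LYMP2-003 lymphoblastoid cells at 37 C. Titration series were fitted with the standard Hill equation to give AC50.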

Cytochrome P450 3A4 (Homo sapiens), sequence (P08684 whole entry, looked up): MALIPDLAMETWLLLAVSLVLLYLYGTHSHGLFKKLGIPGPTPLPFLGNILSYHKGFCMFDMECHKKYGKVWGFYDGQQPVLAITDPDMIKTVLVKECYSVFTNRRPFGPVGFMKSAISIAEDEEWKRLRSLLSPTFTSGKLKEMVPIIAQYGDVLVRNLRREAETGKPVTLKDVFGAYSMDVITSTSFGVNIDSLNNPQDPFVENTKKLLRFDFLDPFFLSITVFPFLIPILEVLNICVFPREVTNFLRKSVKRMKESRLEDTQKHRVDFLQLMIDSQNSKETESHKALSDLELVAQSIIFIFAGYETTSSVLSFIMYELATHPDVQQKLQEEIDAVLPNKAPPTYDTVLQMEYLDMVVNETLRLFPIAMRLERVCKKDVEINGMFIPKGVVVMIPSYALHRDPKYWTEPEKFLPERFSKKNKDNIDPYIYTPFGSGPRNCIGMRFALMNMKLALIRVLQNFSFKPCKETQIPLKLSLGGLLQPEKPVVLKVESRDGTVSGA

CCCCOCCOCCSC#N
inactive: caspase-3 activation [1] -0.616% | outcome [2] | caspase-3 activation [3] 0.183% | caspase-3 activation [4] -2.09% | outcome [5] | outcome [6] | Potency [7] | Potency [8] | Potency [9] | outcome [10] | outcome [11] | outcome [12] | outcome [13] | outcome [14] | Potency [15] | Potency [16] | Potency [17] | Potency [18] | Potency [19]

Cc1cccc(C)c1[N+](=O)[O-]
inactive: caspase-3 activation [1] 0.452% | outcome [2] | caspase-3 activation [3] -0.326% | caspase-3 activation [4] -0.173% | outcome [5] | outcome [6] | Potency [7] | Potency [8] | Potency [9] | outcome [10] | outcome [11] | outcome [12] | outcome [13] | outcome [14] | Potency [15] | Potency [17] | Potency [18] | Potency [19]

CNC(=O)N(c1ccccc1)c1ccccc1
inactive: caspase-3 activation [1] 0.477% | outcome [2] | caspase-3 activation [3] 1.51% | caspase-3 activation [4] 0.502% | outcome [5] | outcome [6] | Potency [7] | Potency [8] | Potency [9] | outcome [10] | outcome [11] | outcome [12] | outcome [13] | outcome [14] | Potency [15] | Potency [17] | Potency [18] | Potency [19]

CC(CCl)OC(C)CCl (stereo not drawn)
inactive: caspase-3 activation [1] -0.591% | outcome [2] | caspase-3 activation [3] 0.133% | caspase-3 activation [4] 1.69% | outcome [5] | outcome [6] | Potency [7] | Potency [8] | Potency [9] | outcome [10] | outcome [11] | outcome [12] | outcome [13] | outcome [14] | Potency [15] | Potency [17] | Potency [18] | Potency [19]

CCCCCCCCCCCCOCC1CO1 (stereo not drawn)
inactive: caspase-3 activation [1] 1.85% | outcome [2] | caspase-3 activation [3] 3.02% | caspase-3 activation [4] 2.47% | outcome [5] | outcome [6] | Potency [7] | Potency [8] | Potency [9] | outcome [10] | outcome [11] | outcome [12] | outcome [13] | outcome [14] | Potency [15] | Potency [16] | Potency [17] | Potency [18] | Potency [19]

NC(N)=S
inactive: caspase-3 activation [1] -0.0158% | outcome [2] | caspase-3 activation [3] 1.67% | caspase-3 activation [4] -1.2% | outcome [5] | outcome [6] | Potency [7] | Potency [8] | Potency [9] | outcome [10] | outcome [11] | outcome [12] | outcome [13] | outcome [14] | Potency [15] | Potency [16] | Potency [17] | Potency [19]

CCC(C)O (stereo not drawn)
inactive: caspase-3 activation [1] 0.681% | outcome [2] | caspase-3 activation [3] 1.46% | caspase-3 activation [4] -1.23% | outcome [5] | outcome [6] | Potency [7] | Potency [8] | Potency [9] | outcome [10] | outcome [11] | outcome [12] | outcome [13] | outcome [14] | Potency [15] | Potency [16] | Potency [17] | Potency [18] | Potency [19]

CCOc1ccccc1N
inactive: caspase-3 activation [1] 1.9% | outcome [2] | caspase-3 activation [3] -0.577% | caspase-3 activation [4] -1.95% | outcome [5] | outcome [6] | Potency [7] | Potency [8] | Potency [9] | outcome [10] | outcome [11] | outcome [12] | outcome [13] | outcome [14] | Potency [15] | Potency [16] | Potency [17] | Potency [19]

O=C(O)c1cccc([N+](=O)[O-])c1
inactive: caspase-3 activation [1] -1.42% | outcome [2] | caspase-3 activation [3] -0.0521% | caspase-3 activation [4] 2.38% | outcome [5] | outcome [6] | Potency [7] | Potency [8] | Potency [9] | outcome [10] | outcome [11] | outcome [12] | outcome [13] | outcome [14] | Potency [15] | Potency [16] | Potency [18] | Potency [19]

CCCCC(CC)C(=O)O (stereo not drawn)
inactive: caspase-3 activation [1] 0.178% | outcome [2] | caspase-3 activation [3] -0.144% | caspase-3 activation [4] 2.49% | outcome [5] | outcome [6] | Potency [7] | Potency [8] | Potency [9] | outcome [10] | outcome [11] | outcome [12] | outcome [13] | outcome [14] | Potency [15] | Potency [16] | Potency [17] | Potency [18] | Potency [19]

C1COC1
inactive: caspase-3 activation [1] 0.626% | outcome [2] | caspase-3 activation [3] 1.05% | caspase-3 activation [4] -1.66% | outcome [5] | outcome [6] | Potency [7] | Potency [8] | Potency [9] | outcome [10] | outcome [11] | outcome [12] | outcome [13] | outcome [14] | Potency [15] | Potency [16] | Potency [17] | Potency [19]

O=C(O)c1ccccc1C(=O)O
inactive: caspase-3 activation [1] 1.74% | outcome [2] | caspase-3 activation [3] -0.105% | caspase-3 activation [4] 3.14% | outcome [5] | outcome [6] | Potency [7] | Potency [8] | Potency [9] | outcome [10] | outcome [11] | outcome [12] | outcome [13] | outcome [14] | Potency [15] | Potency [17] | Potency [18] | Potency [19]

C(=C/c1ccccc1)/c1ccccc1
inactive: caspase-3 activation [1] 0.853% | outcome [2] | caspase-3 activation [3] 0.852% | caspase-3 activation [4] 5.17% | outcome [5] | outcome [6] | Potency [7] | Potency [8] | Potency [9] | outcome [10] | outcome [11] | outcome [12] | outcome [13] | outcome [14] | Potency [15] | Potency [16] | Potency [17] | Potency [18] | Potency [19]

COC(=O)CCC(=O)OC
inactive: caspase-3 activation [1] -0.284% | outcome [2] | caspase-3 activation [3] 0.845% | caspase-3 activation [4] -0.32% | outcome [5] | outcome [6] | Potency [7] | Potency [8] | Potency [9] | outcome [10] | outcome [11] | outcome [12] | outcome [13] | outcome [14] | Potency [15] | Potency [16] | Potency [17] | Potency [18] | Potency [19]
